Test results reported in the supplement of paper PMC10849652.
Targets with a hit are over-represented here; the source holds about 8,800 in all. About 0.5% of all pairs of compound and target were hits.

Key:
Assay in all cases: log2 fold change, soluble protein after heating vs DMSO (PISA); higher = thermal stabilisation; K562 lysate, 10 uM; active = over 0.2 and 3.5 SD of the protein, either way, in both replicates (recomputed)
[1] = compound: NCC(=O)Nc1ccc(-n2nc(C(F)(F)F)cc2-c2ccc3c(ccc4ccccc43)c2)cc1
Method in brief: (§1)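 Soluble protein was defined as the supernatant remaining after 21,000xg for 90 min, following pooling of heated aliquots and adjustment to 0.5% NP-40 at 4°C. Before that, crude K562 extract at 1 mg/mL protein in PBS pH 7.4 with 1 mM MgCl2 was treated with 10 μM compound for 30 min and heated for 3 min across 48°C-58°C. Quantification used TMTpro 16plex LC-MS/MS with channel sums equalised, and values are log-two fold changes in thermal stability relative to solvent controls from duplicates.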

[2] = compound: O=C(CCCCCCC(=O)Nc1ccccc1)NO [vorinostat]
Method in brief: as §1

[3] = compound: O=C(O)c1ccc2c(c1)nc(Nc1cccc(Cl)c1)c1ccncc12 [silmitasertib]
Method in brief: as §1

[4] = compound: O=C1NC(=O)C(c2cnc3ccccn23)=C1c1cn2c3c(cc(F)cc13)CN(C(=O)N1CCCCC1)CC2
Method in brief: as §1

[5] = compound: c1cn2cc(-c3ccc4cn[nH]c4c3)nc(Nc3ccc(N4CCOCC4)cc3)c2n1 [entospletinib]
Method in brief: as §1

Measured: log2 fold change

SEH1L isoform 1 (UniProt Q96EE3)
UniProt Q96EE3, sequence (Q96EE3 whole entry, looked up): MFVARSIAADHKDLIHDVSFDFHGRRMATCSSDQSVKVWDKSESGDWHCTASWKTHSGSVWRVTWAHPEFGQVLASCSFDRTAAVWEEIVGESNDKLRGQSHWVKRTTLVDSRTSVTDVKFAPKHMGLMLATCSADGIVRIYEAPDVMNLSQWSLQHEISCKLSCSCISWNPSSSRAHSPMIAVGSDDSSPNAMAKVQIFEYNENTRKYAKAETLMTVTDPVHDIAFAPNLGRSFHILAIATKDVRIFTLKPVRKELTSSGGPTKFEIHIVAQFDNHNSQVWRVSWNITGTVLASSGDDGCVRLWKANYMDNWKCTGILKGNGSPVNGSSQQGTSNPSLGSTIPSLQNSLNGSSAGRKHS
inactive: [1] 0.056 | [2] -0.001 | [3] -0.02 | [4] -0.008 | [5] -0.011

SDHA (UniProt P31040)
inactive: [1] 0.007 | [2] 0.058 | [3] -0.014 | [4] -0.028 | [5] -0.006

RNF170 (UniProt Q96K19)
inactive: [1] -0.003 | [2] 0.004 | [3] 0.169

RNF149 (UniProt Q8NC42)
inactive: [1] 0.036 | [2] 0.098 | [3] 0.013 | [4] 0.015

RPS6KA5 (UniProt O75582)
inactive: [1] -0.025 | [2] -0.189 | [3] 0.034 | [4] -0.303 | [5] -0.007

RFWD3 (UniProt Q6PCD5)
inactive: [1] 0.089 | [3] 0.061 | [4] -0.027 | [5] 0.043
active: [2] -0.444

RAD54L2 (UniProt Q9Y4B4)
inactive: [1] 0.119 | [3] 0.04 | [4] 0.01 | [5] 0.014
active: [2] -0.487

RTN4IP1 (UniProt Q8WWV3)
UniProt Q8WWV3, sequence (Q8WWV3 whole entry, looked up): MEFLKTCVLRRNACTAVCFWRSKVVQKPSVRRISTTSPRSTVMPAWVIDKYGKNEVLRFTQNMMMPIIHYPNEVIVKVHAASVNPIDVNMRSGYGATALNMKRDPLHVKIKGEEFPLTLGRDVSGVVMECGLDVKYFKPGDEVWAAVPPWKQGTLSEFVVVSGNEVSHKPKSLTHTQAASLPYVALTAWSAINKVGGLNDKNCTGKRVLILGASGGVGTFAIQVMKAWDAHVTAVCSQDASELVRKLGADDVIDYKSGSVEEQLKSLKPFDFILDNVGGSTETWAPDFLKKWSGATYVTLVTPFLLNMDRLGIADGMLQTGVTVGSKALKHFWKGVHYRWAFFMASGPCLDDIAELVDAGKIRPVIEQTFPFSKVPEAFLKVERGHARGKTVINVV
active: [2] -0.338
inactive: [1] -0.1 | [3] 0.165 | [4] 0.054 | [5] -0.01

RAC2 (UniProt P15153)
inactive: [1] -0.073 | [3] 0.024 | [4] 0.102 | [5] 0.024
active: [2] -0.25

SEMA4G isoform 2 (UniProt Q9NTN9)
inactive: [1] 0.078 | [3] 0.172 | [4] 0.103 | [5] -0.09
active: [2] -0.513

RBBP7 isoform 2 (UniProt Q16576)
UniProt Q16576, sequence (Q16576 whole entry, looked up): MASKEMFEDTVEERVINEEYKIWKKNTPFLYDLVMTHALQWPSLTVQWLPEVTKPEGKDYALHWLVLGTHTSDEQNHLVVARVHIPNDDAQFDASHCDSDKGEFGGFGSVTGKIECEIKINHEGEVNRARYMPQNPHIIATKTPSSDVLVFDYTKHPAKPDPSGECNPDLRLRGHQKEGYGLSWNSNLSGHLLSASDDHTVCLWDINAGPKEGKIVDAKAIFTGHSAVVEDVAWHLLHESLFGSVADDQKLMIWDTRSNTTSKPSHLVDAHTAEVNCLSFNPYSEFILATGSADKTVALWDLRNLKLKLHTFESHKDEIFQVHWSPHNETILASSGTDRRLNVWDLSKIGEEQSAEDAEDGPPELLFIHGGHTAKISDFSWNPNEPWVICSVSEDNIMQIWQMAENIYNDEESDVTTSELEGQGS
inactive: [1] -0.043 | [2] 0.03 | [3] -0.012 | [4] -0.068 | [5] 0.024

RARS (UniProt P54136)
active: [2] -0.309
inactive: [1] -0.004 | [3] 0.056 | [4] -0.009 | [5] 0.024

RHAG (UniProt Q02094)
inactive: [1] 0.031 | [2] -0.026 | [3] 0.153 | [4] 0.015 | [5] -0.03

SAMD4A (UniProt Q9UPU9)
active: [2] -0.647
inactive: [1] -0.038 | [3] 0.027 | [4] 0.014 | [5] -0.053

RPS18 (UniProt P62269)
inactive: [1] 0.033 | [2] 0.081 | [3] 0.019 | [4] 0.007 | [5] -0.02

RBM23 isoform 2 (UniProt Q86U06)
inactive: [1] 0.121 | [2] -0.334 | [3] -0.019 | [4] -0.113 | [5] 0.037

RPL8 (UniProt P62917)
inactive: [1] -0.041 | [2] 0.12 | [3] 0 | [4] 0.089 | [5] -0.006

RETSAT (UniProt Q6NUM9)
UniProt Q6NUM9, sequence (Q6NUM9 whole entry, looked up): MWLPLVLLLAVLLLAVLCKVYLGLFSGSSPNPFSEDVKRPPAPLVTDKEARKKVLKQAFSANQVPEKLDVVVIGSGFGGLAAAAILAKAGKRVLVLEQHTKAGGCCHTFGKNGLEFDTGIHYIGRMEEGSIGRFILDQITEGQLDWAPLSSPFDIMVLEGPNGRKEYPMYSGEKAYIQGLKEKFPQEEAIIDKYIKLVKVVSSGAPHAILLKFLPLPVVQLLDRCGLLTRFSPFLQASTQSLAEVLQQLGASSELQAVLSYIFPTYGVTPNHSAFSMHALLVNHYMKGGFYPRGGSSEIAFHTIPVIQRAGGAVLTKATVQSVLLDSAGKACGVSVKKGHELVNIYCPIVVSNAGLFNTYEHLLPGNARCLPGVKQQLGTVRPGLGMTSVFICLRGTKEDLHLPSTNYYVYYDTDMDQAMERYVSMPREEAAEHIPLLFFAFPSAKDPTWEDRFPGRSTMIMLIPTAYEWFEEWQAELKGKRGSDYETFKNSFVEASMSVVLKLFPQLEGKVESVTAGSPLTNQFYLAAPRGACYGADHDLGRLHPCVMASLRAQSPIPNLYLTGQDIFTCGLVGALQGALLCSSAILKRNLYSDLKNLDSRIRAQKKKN
inactive: [1] -0.087 | [2] 0.17 | [3] -0.016 | [4] 0.058 | [5] 0.036

RBM4 (UniProt Q9BWF3)
UniProt Q9BWF3, sequence (Q9BWF3 whole entry, looked up): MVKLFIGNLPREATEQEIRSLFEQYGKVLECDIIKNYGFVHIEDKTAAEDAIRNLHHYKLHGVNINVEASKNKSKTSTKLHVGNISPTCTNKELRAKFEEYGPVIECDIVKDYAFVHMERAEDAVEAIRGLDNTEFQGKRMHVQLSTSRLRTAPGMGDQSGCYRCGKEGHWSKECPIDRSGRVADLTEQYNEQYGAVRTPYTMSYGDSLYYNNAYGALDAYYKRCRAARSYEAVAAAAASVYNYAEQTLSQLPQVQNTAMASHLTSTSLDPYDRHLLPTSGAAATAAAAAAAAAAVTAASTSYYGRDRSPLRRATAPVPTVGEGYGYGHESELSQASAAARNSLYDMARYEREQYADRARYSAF
inactive: [1] -0.04 | [2] -0.172 | [3] 0.035 | [4] -0.097 | [5] 0.001

R3HCC1 (UniProt Q9Y3T6)
UniProt Q9Y3T6, sequence (Q9Y3T6 whole entry, looked up, one chain of several): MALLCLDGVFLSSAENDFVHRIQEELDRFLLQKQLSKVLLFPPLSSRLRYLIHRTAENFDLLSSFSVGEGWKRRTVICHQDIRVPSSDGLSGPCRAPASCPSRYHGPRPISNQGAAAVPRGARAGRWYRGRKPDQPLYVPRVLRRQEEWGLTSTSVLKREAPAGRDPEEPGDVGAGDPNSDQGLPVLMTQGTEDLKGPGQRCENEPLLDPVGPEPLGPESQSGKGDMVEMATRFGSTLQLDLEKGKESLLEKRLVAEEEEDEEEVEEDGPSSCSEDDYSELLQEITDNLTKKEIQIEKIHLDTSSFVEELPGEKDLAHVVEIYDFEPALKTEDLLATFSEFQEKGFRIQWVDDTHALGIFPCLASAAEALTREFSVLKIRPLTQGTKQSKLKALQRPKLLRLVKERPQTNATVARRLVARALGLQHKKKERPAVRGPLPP
inactive: [1] 0.045 | [3] -0.036 | [4] -0.002 | [5] 0.067
active: [2] -0.259

SCCPDH (UniProt Q8NBX0)
inactive: [1] -0.129 | [2] 0.34 | [3] -0.19 | [4] 0.115 | [5] 0.087

RAI14 isoform 2 (UniProt Q9P0K7)
active: [2] -0.254
inactive: [1] 0.005 | [3] 0.022 | [4] 0.015 | [5] -0.003

RCOR3 isoform 3 (UniProt Q9P2K3)
inactive: [1] -0.044 | [2] -0.206 | [3] -0.002 | [4] -0.01 | [5] 0.034

RECQL4 (UniProt O94761)
inactive: [1] -0.003 | [2] -0.044 | [3] 0.019 | [4] 0.022 | [5] -0.023

RPL31 (UniProt P62899)
inactive: [1] 0.003 | [2] 0.126 | [3] 0.007 | [4] 0.06 | [5] 0.021

RAPGEF2, A0A2R8YGD3
inactive: [1] -0.041 | [2] 0.2 | [3] -0.007 | [4] 0.015 | [5] -0.046

RFC5 (UniProt P40937)
inactive: [1] 0.019 | [3] 0.031 | [4] 0.019 | [5] 0.014
active: [2] -0.492

RALGAPB (UniProt Q86X10)
active: [2] -0.299
inactive: [1] 0.004 | [3] 0.017 | [4] -0.017 | [5] -0.029

RAB1B (UniProt Q9H0U4)
inactive: [1] 0.025 | [2] 0.186 | [3] 0.007 | [4] -0.039 | [5] -0.011

SEC62 (UniProt Q99442)
inactive: [1] 0.036 | [2] 0.133 | [3] 0.015 | [4] 0.007 | [5] -0.019

RXRB isoform 3 (UniProt P28702)
inactive: [1] 0.067 | [3] 0.168 | [4] 0.07 | [5] 0.006
active: [2] -0.757

SELENOK (UniProt Q9Y6D0)
inactive: [1] -0.192

RNASEH2B (UniProt Q5TBB1)
active: [2] -0.377
inactive: [1] -0.016 | [3] 0.054 | [4] -0.064 | [5] 0.011

SEC16A isoform 5 (UniProt O15027)
active: [2] -0.281
inactive: [1] 0.053 | [3] 0.008 | [4] -0.029 | [5] -0.015

RNF40 (UniProt O75150)
active: [2] -0.237
inactive: [1] 0.015 | [3] 0.032 | [4] -0.007 | [5] -0.022

SCD (UniProt O00767)
inactive: [1] -0.045 | [2] 0.021 | [3] -0.057 | [4] -0.028 | [5] 0.017

RANBP2 (UniProt P49792)
inactive: [1] -0.01 | [3] -0.004 | [4] 0.001 | [5] -0.006
active: [2] -0.343

RAB21 (UniProt Q9UL25)
inactive: [1] 0.017 | [2] -0.235 | [3] -0.021 | [4] 0.029 | [5] 0.02

RPL37A (UniProt P61513)
inactive: [1] 0.028 | [2] 0.08 | [3] -0.021 | [4] 0.093 | [5] -0.005

RFC4 (UniProt P35249)
active: [2] -0.423
inactive: [1] 0.013 | [3] 0.033 | [4] 0.008 | [5] 0.006

RFC3 (UniProt P40938)
inactive: [1] -0.01 | [3] 0.035 | [4] 0.006 | [5] 0.018
active: [2] -0.365

RAF1 isoform 2 (UniProt P04049)
UniProt P04049, sequence (P04049 whole entry, looked up): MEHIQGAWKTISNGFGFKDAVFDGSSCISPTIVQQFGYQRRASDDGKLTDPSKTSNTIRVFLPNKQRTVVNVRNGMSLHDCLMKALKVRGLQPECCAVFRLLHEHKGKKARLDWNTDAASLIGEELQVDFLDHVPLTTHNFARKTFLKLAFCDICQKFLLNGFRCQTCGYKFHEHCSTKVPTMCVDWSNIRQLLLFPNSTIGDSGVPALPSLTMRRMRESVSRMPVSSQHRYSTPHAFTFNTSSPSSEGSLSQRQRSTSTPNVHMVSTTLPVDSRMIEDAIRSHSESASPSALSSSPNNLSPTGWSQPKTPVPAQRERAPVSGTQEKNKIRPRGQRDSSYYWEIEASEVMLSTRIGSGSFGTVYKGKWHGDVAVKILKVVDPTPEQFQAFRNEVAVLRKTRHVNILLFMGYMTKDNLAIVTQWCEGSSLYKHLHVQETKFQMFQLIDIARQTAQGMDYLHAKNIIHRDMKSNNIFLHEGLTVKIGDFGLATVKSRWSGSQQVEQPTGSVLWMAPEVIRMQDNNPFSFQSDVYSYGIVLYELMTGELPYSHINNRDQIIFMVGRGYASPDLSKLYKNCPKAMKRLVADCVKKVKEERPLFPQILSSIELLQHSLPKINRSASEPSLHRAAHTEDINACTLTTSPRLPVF
inactive: [1] 0.126 | [3] 0.024 | [4] 0.068 | [5] -0.015
active: [2] -0.304

RPS6KA1 (UniProt Q15418)
inactive: [1] 0.014 | [2] -0.157 | [4] 0.123 | [5] -0.038
active: [3] 0.553

SCAF1 (UniProt Q9H7N4)
inactive: [1] -0.172 | [2] -0.076 | [3] 0.042 | [4] -0.04 | [5] 0.025

RAP1GAP isoform 4 (UniProt P47736)
active: [2] -0.419
inactive: [1] -0.058 | [3] -0.035 | [4] 0.022 | [5] -0.012

SEC61G (UniProt P60059)
inactive: [1] -0.047 | [2] 0.005 | [3] 0.013 | [4] 0.232 | [5] -0.034

RAB3IL1 (UniProt E9PK89)
active: [2] -0.614
inactive: [1] 0.016 | [3] 0.011 | [4] 0.079 | [5] -0.158

RMI2 (UniProt Q96E14)
inactive: [1] -0.008 | [3] 0.092 | [4] 0.041 | [5] -0.01
active: [2] -0.586

RETREG2 (UniProt Q8NC44)
UniProt Q8NC44, sequence (Q8NC44 whole entry, looked up): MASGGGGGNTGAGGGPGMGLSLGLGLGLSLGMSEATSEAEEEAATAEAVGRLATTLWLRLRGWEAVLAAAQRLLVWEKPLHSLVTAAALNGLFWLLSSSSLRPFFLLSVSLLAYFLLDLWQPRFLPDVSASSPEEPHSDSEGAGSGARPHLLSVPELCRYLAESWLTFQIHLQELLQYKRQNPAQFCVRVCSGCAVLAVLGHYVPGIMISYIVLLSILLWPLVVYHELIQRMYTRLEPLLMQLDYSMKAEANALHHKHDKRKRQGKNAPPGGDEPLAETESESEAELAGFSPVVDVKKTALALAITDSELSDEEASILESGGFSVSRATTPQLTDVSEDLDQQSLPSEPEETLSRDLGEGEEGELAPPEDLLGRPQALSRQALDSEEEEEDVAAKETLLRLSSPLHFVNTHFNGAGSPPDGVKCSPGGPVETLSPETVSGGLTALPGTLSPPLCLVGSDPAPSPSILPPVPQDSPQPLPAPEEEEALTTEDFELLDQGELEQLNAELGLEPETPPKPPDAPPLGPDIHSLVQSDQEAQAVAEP
inactive: [1] -0.058 | [2] 0.023 | [3] 0.015 | [4] -0.007 | [5] -0.004

RINT1 (UniProt Q6NUQ1)
UniProt Q6NUQ1, sequence (Q6NUQ1 whole entry, looked up): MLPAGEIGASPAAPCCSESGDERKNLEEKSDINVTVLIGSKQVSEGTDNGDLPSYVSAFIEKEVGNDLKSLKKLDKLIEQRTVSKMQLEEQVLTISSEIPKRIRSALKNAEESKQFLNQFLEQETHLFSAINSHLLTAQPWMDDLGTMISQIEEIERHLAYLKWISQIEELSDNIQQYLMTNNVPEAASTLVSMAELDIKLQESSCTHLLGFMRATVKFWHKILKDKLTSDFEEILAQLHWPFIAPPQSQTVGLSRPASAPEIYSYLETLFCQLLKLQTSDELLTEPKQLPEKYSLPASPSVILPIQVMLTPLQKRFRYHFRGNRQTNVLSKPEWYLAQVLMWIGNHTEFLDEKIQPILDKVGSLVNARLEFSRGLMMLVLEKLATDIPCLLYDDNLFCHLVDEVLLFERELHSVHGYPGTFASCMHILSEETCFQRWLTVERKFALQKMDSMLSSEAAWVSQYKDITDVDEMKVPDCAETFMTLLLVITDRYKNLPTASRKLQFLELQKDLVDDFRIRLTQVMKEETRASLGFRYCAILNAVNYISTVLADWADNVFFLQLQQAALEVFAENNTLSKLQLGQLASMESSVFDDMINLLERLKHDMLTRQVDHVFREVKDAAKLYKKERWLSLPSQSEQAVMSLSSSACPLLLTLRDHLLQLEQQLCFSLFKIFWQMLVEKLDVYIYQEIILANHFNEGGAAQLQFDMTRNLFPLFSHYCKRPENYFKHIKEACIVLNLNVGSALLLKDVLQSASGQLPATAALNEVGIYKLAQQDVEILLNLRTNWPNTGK
active: [2] -0.321
inactive: [1] 0.078 | [3] 0.038 | [4] 0.034 | [5] -0.089

RBM8A (UniProt Q9Y5S9)
inactive: [1] -0.113 | [2] 0.103 | [3] 0.042 | [4] -0.046 | [5] -0.019

RAB8B (UniProt Q92930)
inactive: [1] -0.022 | [2] 0.135 | [3] -0.025 | [4] 0 | [5] -0.021

RASA2 (UniProt Q15283)
active: [2] -0.275
inactive: [1] -0.007 | [3] 0.021 | [4] -0.006 | [5] 0.023

RNF2 (UniProt Q99496)
UniProt Q99496, sequence (Q99496 whole entry, looked up): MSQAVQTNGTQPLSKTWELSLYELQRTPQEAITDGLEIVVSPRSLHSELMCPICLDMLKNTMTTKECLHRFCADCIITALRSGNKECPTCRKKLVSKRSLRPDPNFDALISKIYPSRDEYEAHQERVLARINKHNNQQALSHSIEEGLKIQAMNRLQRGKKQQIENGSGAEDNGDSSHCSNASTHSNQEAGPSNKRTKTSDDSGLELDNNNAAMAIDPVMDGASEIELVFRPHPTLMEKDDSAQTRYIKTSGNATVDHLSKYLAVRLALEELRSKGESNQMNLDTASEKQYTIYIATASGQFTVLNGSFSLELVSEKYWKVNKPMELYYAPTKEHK
inactive: [1] -0.015 | [2] -0.037 | [3] 0.021 | [4] 0.008 | [5] -0.033
